Measured values published in PubChem BioAssay (Tox21).
Inconclusive results are not listed. Active and inactive are the calls of the source. Calls follow the shape of the dose curve; as a rule, active = well fitted cell-killing curve with a large enough effect in the repeat runs; inconclusive = weak or mixed curves, or effect the other way; inactive = flat fitted curve, though single readings scatter.

test: cAMP Responsive Elements (CRE) small molecule agonists, cell-based qHTS assay: qHTS cell viability counter screen (AID 2060914); conditions: CRE-bla HEK293T viability, CellTiter-Glo luminescence, 5 h; series mostly up to 92.4 µM; activity change, negative = cytotoxicity: at the top concentration; also: nearly all actives have a fitted effect of over 50% in size
How it was run: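 Cells are seeded and incubated 18 h, treated with compounds in DMSO for 3 h, read for the bla reporter, then given CellTiter-Glo; luminescence is measured after 30 min at room temperature.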
% is scaled to controls: 0 for no effect and ±100 for the full control effect; potency is read from the fitted curve at half-maximal effect.

| Structure (SMILES) | Potency | activity change, negative = cytotoxicity |
| --- | --- | --- |
| [Cd+2].[Cl-].[Cl-] | inactive |  |
| CNC(=O)CSP(=S)(OC)OC | inactive |  |
| CSC(=O)c1c(C(F)F)nc(C(F)(F)F)c(C(=O)SC)c1CC(C)C |  | -10.5% (inactive) |
| Cc1cc(C2CC2)nc(Nc2ccccc2)n1 |  | -29.4% (inactive) |
| CC(C)C1(C)N=C(c2nc3ccccc3cc2C(=O)O)NC1=O (stereo not given) | inactive |  |
| CC(C)c1ccc(OP(=O)(Oc2ccc(C(C)C)cc2)Oc2ccc(C(C)C)cc2)cc1 | inactive |  |
| O=C(Cl)c1ccccc1F |  | 6.91% (inactive) |
| CCO[C@H]1O[C@@H]2OC3(C)CC[C@H]4[C@H](C)CC[C@@H]([C@H]1C)[C@@]24OO3 |  | -6.44% [at 42.5 µM] (inactive) |
| CCC1(c2ccc(N)cc2)CCC(=O)NC1=O (stereo not given) |  | -0.347% (inactive) |
| C=C(C)[C@H]1Cc2c(ccc3c2O[C@@H]2COc4cc(OC)c(OC)cc4[C@@H]2C3=O)O1 | inactive |  |
| CCOP(=O)(OCC)SCCSCC | inactive |  |
| CC(C)CCON=O |  | -4.77% (inactive) |
| NNC(=S)NN | inactive |  |
| COC(C)(C)CCC[C@H](C)C/C=C/C(C)=C/C(=O)OC(C)C |  | 0.239% (inactive) |
| COP(=O)(OC)OC | inactive |  |
| C=CCOCC1CO1 (stereo not given) |  | -2.33% (inactive) |
| N#C/C=C/C#N |  | 0.748% (inactive) |
| O=S1(=O)OCC2C(CO1)C1(Cl)C(Cl)=C(Cl)C2(Cl)C1(Cl)Cl (stereo not given) |  | -17.9% (inactive) |
| Cn1c(-c2ccccc2)cc(-c2ccccc2)[n+]1C | inactive |  |
| CCc1cc(OC)c(C[C@H](C)N)cc1OC |  | -5.45% (inactive) |

| Structure (SMILES) | Potency | activity change, negative = cytotoxicity |
| --- | --- | --- |
| CCCCCCCCn1cc[n+](C)c1 |  | -16.3% (inactive) |
| O=[N+]([O-])c1ccc(F)c([N+](=O)[O-])c1 |  | -11.5% (inactive) |
| Cc1ccccc1C(=O)Nc1cccc(OC(C)C)c1 |  | -19.8% (inactive) |
| Nc1cc(Cl)cc(Cl)c1 | inactive |  |
| O=S1OC[C@@H]2[C@H](CO1)[C@]1(Cl)C(Cl)=C(Cl)[C@@]2(Cl)C1(Cl)Cl (stereo not given in full) |  | -21.1% (inactive) |
| O=[N+]([O-])O[C@H]1CO[C@H]2[C@@H]1OC[C@H]2O[N+](=O)[O-] |  | 0.0464% [at 42.5 µM] (inactive) |
| N#CCC#N |  | 1.34% (inactive) |
| CCOP(=O)(OCC)Oc1ccc([N+](=O)[O-])cc1 | inactive |  |
| COC(=O)N(OC)c1ccccc1COc1ccn(-c2ccc(Cl)cc2)n1 | 5.45 µM (active) |  |
| CNC | inactive |  |
| NC(=S)Nc1ccccc1 |  | 8.38% (inactive) |
| O=c1[nH]c2ccccc2c(=O)o1 | inactive |  |
| CCOP(=S)(OCC)Oc1cc(Cl)c(Br)cc1Cl |  | -13.3% (inactive) |
| O=C(O)c1nc(Cl)ccc1Cl | inactive |  |
| CCCCCCCCCCn1cc[n+](C)c1 | inactive |  |
| CCCN(CCC)c1c([N+](=O)[O-])cc(C(F)(F)F)cc1[N+](=O)[O-] | inactive |  |
| ClC1=C(Cl)C2(Cl)C(CBr)CC1(Cl)C2(Cl)Cl (stereo not given) | inactive |  |
| N#CSCSC#N | inactive |  |
| CC(C)(C)C(O)/C(=C\c1ccc(Cl)cc1Cl)n1cncn1 (stereo not given) |  | -18% (inactive) |
| CCC[CH2][Sn]([Cl])([Cl])[Cl] | inactive |  |
